hcDAF12 agonist: activates DAF-12 receptor from parasite H. contortus. HEK293 hcDAF-12 lit1-tk-luc reporter, luminescence; 0% DMSO, 100% Δ7-dafachronic acid. activation, % at 6.8 µM. 370,000 compounds, 1.4% hits;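 active = activation above the mean of all tested compounds plus 3 SD, cut at about 5.5% in these data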
ssDAF12 agonist: S. stercoralis DAF-12 activation, primary screen; 370,000 compounds, 1% hits; activation, % at 6.8 µM; HEK293 ssDAF-12/GRIP1 lit1-tk-luc reporter, luminescence; % of 3 µM dafachronic acid response;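 active = activation above the mean over all tested compounds plus 3 SD, cut at about 0.9% in these data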
DAX1 inh-1: inhibits human nuclear receptor DAX1. HEK293 Gal4-DAX1 luciferase reporter, luminescence. inhibition, % at 6.75 µM. AID 504766. 340,000 compounds, 0.99% hits;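 active = inhibition above the mean over all tested compounds plus 3 SD, cut at about 4.2% in these data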;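 note: inhibition shows as a rise in luminescence from relieved DAX1 repression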
Target sequence (P51843 207-470 limits assumed): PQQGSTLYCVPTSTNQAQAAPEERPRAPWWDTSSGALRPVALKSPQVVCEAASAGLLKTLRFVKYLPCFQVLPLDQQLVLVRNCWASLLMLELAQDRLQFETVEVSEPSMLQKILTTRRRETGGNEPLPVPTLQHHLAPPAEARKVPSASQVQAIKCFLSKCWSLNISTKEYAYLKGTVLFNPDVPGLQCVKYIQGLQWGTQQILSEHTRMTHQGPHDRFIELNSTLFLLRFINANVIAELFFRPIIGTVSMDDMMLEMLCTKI
FXN GAA850 act: increases GAA850 frataxin promoter reporter activity. AID 540364. 360,000 compounds, 0.56% hits. HEK293 lucGAA850 FXN promoter luciferase reporter, 24 h; percent of 10 µM SAHA response. activation, % at 6 µM;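 active = activation above the average of all compounds screened plus 3 SD, cutoff fixed separately per campaign, cut at about 7.5% in these data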
DAX1 inh-2: inhibitors of DAX1 repression of SF-1 activated StAR promoter | HEK293T StAR-luciferase reporter, SF-1/DAX-1 repression relief | inhibition, % at 6.8 µM | 370,000 compounds, 1.1% hits | AID 652010;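 active = inhibition above the mean over all tested compounds plus 3 SD, cut at about 3.6% in these data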;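 note: higher inhibition means more luminescence from relief of DAX-1 repression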
hgDAF-12 ag: activates the H. glycines DAF-12 receptor ligand-binding domain; activation, % at 6.8 µM; HEK293 GAL4-hgDAF12 UAS-luciferase reporter, agonist luminescence; normalized to butyrate control; 370,000 compounds, 1.8% hits;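 active = activation above a cutoff set at the mean of all screened compounds plus 3 SD, cut at about 10% in these data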
GAA30 counter: GAA30 FXN promoter activation counter-screen | activation, % at 6 µM | AID 588350 | shares compounds with FXN GAA850 act | HEK293 lucGAA30 FXN promoter luciferase, 24 h; DMSO = 0%, 5 µM ipriflavone = 100% | 1,900 compounds, 66% hits;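 active = mean activation above the mean of solvent-only control wells plus 3 SD, cut at about 22% in these data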;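 note: counterscreen of GAA850 promoter hits where activity marks nonselective or luminescence artifacts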
GAA850 confirm: confirmation of GAA850 frataxin (FXN) promoter activators; shares compounds with FXN GAA850 act; HEK293 lucGAA850 FXN promoter luciferase reporter, 24 h; 100% = activation by SAHA; activation, % at 6 µM; 1,900 compounds, 86% hits;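 active = mean activation above a set limit taken from the primary screen, cut at about 8% in these data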
A number is an active result; - = inactive; . = not tested or not shown. Only some compounds are listed: those with a hit (about 4.5% of all), similar ones and a draw of the others.

SMILES	hcDAF12 agonist	ssDAF12 agonist	DAX1 inh-1	FXN GAA850 act	DAX1 inh-2	hgDAF-12 ag	GAA30 counter	GAA850 confirm
CCOC(=O)c1nc(S(C)(=O)=O)ncc1Cl	-	-	-	41.3	-	-	62.5	72.9
S=c1[nH]nc(-c2cc(-c3ccccc3)n[nH]2)n1/N=C/C(Br)=C/c1ccccc1	-	-	.	12	-	-	-	26
COCCCN1C(=O)[C@H](CC(=O)N2CCCCC2)[C@]2(C(=O)OC)CCCCC=C12	-	-	.	.	-	-	.	.
CCn1c2ccc(C)cc2c2nc3cc(C(=O)O)ccc3nc21	-	-	-	8.0	-	-	147.5	46.8
COC(=O)[C@]12C[C@H](CC(=O)NCCCN3CCCC3=O)C(=O)N(Cc3ccc(Cl)cc3Cl)C1=C[C@H](C(C)C)O[C@@H]2C1CC1	-	-	.	.	-	-	.	.
COC(=O)[C@]12C[C@H](CC(=O)NCc3cccc4ccccc34)C(=O)N(Cc3ccco3)C1=C[C@H](COCc1ccccc1)O[C@@H]2C	-	-	.	.	-	-	.	.
COc1ccccc1NC(=O)N(Cc1ccccc1)c1ccccn1	-	-	-	9.7	-	-	37.9	19.5
CCOc1ccc(-n2c(SCC(=O)c3ccc4ccccc4c3)nnc2-c2cccc(Cl)c2)cc1	-	-	.	.	-	-	.	.
Cc1cc(C)c(C)c(S(=O)(=O)NC2CCN(Cc3ccccc3)CC2)c1C	-	-	-	-	-	-	.	.
CC1=CC(=C2C(=O)c3ccccc3C2=O)C=C(C)O1	-	-	-	-	-	-	.	.
Cc1[nH]c2ccccc2c1SCC(=O)N1CCCc2ccccc21	-	-	-	19.7	-	-	-	10.3
O=C(Nc1ccc(C(F)(F)F)cc1)OC1CCC12CCC(c1ccccc1)CC2 (stereo unspecified)	-	-	.	.	-	-	.	.
Nc1nc(CSc2ccccc2)nc(N2CCCCC2)n1	-	-	-	7.9	-	-	97.8	29.2
Cn1cc(Br)c(C(=O)NNC(=O)c2ccccc2)n1	-	-	-	-	-	-	.	.
CCC[C@H]1[C@@H](OC(=O)NCc2ccc(C(F)(F)F)cc2)CC[C@@]23CCCN2C(=O)CCC[C@@H]13	-	-	.	.	.	-	.	.
COc1ccc([C@@H]2[C@@H]3C(=O)N(C(C)(C)C)C(=O)[C@@H]3[C@]3(Cc4ccc(Cl)cc4)C(=O)N(c4cccc(Br)c4)C(=O)N23)cc1	-	-	-	-	-	-	.	.
O=C(Nc1ccc(NC(=O)c2ccco2)nc1)c1ccccn1	-	-	-	-	-	-	.	.
COC(=O)[C@]12C[C@H](CC(=O)N3CCN(C(=O)C4CC4)CC3)C(=O)N(Cc3ccc4c(c3)OCO4)C1=C[C@H](C(C)C)O[C@@H]2C1CC1	-	-	.	.	-	-	.	.
CC(Oc1ccc2c(-c3ccccc3)cc(=O)oc2c1)C(=O)NCCCn1ccnc1 (stereo unspecified)	-	-	-	8.7	-	-	-	-
Cc1cc(NC(=O)c2ccc3nc(C)sc3c2)no1	-	-	-	7.7	-	-	111.0	33.2
CCN1CCN(C(=O)c2ccc3c(Cl)c4c(nc3c2)CCCC4)CC1	-	-	-	-	-	-	.	.
COc1cc2c(cc1OC)-c1cc(NC3CCCCCCC3)nc(=O)n1CC2	-	-	-	8.1	-	-	-	13
Cc1ccsc1S(=O)(=O)n1c(CN2CCOCC2)nc2ccccc21	-	-	.	.	-	-	.	.
CC(C)CNC(=O)OCc1cn(Cc2c(F)cccc2F)nn1	-	-	.	.	-	-	.	.
CCN(CC)C(=O)c1cc(-c2ccc(Br)cc2)on1	-	0.9	-	8.0	-	10.8	111.3	39.6
CC(C)[C@H](NC(=O)c1ccco1)C(=O)N1CCC[C@H]1C(=O)NCc1ccccc1	-	-	.	.	-	-	.	.
O=c1oc2cc(O)ccc2s1	-	-	-	9.6	-	-	-	15.6
CCOc1ccc(Nc2n[nH]c(=S)s2)cc1	-	-	-	9.8	-	12	116	32

Source: PubChem BioAssay (The Scripps Research Institute Molecular Screening Center)
